Results from PubChem BioAssay AID488969 (Vanderbilt High Throughput Screening Facility, 2010).
Whole data set: some 110,000 compounds, median “z-score” near -0.1, cut for the highest 2% near 2. The full list was thinned out, with the highest values kept by preference. Calls of active or inactive are those of the source.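 The calls were made as follows: active = z-score in the third read window above 3 or below -3; inactive = the rest.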

target: Metabotropic glutamate receptor 8 (Rattus norvegicus) (UniProt P70579); test: mGluR8 Gi/Go-coupled signaling modulation – cell-based, rat, thallium flux, HTS, primary screen (AID 488969); conditions: HEK293 rat mGluR8, GIRK (G protein-gated inwardly rectifying potassium channel) thallium flux, FluoZin2; at 10 µM; stronger effect = higher value; submaximal glutamate (EC20) added with thallium
Sequence (P70579 whole entry, looked up): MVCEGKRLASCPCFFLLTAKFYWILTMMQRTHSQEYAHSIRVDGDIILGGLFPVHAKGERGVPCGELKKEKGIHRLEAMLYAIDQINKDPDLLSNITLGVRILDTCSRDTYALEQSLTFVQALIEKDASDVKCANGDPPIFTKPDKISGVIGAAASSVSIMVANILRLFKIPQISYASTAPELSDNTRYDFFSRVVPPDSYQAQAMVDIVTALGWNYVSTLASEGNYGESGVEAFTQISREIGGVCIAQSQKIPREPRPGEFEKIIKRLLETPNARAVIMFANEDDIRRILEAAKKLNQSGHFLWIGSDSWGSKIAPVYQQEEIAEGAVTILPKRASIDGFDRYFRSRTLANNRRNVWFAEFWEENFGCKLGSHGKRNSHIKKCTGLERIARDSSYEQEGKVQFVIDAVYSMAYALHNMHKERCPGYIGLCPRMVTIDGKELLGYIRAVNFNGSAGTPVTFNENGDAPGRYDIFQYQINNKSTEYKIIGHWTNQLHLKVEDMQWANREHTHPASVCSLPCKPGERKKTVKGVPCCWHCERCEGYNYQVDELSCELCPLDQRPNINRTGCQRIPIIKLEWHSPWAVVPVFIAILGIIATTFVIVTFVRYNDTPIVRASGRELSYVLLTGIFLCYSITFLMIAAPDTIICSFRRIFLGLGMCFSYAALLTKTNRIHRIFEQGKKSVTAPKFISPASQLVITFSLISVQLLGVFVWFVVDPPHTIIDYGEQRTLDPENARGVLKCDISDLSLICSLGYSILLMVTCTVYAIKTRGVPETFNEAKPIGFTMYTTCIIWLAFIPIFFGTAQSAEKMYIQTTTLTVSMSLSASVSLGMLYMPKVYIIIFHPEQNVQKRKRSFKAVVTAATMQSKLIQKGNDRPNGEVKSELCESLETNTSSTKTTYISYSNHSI

SMILES | z-score
Cc1sc2ncn(CC(=O)NCCc3ccccc3)c(=O)c2c1C | 0.251
CCc1nnc(NC(=O)c2ccc(S(=O)(=O)N3CCc4ccccc4C3)cc2)s1 | -0.158
Cn1c(=O)[nH]c(=O)c2c1nc(NCc1ccccc1)n2CCCc1ccccc1 | -0.132
c1cc2c3c(cccc3c1)C(N1CCN(C3=Nc4cccc5cccc3c45)CC1)=N2 | -0.0313
CCCCNC(=S)N/N=C/c1ccc(C)s1 | 1.81
CCOC(=O)C1=C(C)NC(=O)NC1c1ccc(C)o1 (centres undefined) | 0.0551
CC(CCc1ccccc1)NC(=O)C(Cc1ccccc1)NS(=O)(=O)c1cccs1 (centres undefined) | -0.446
CCOC(=O)c1sc2nc(CC(=O)OC)nc(NCc3ccco3)c2c1C | -0.245
COc1ccccc1C(O)Cc1nc2ccccc2n1C (centres undefined) | -0.393
C/C(=N\NC(=S)NCCc1ccccc1)c1ccc(C)cc1 | 1.67
Cc1ccc(-c2cc(N)n(Cc3ccc(Cl)cc3)n2)cc1 | -0.532
CCOC(=O)N1CCC(NC(=O)c2ccc(CS(=O)(=O)c3ccc(OC)cc3)o2)CC1 | -0.141
Cc1ccc(NC(=O)COC(=O)CNC(=O)c2ccc(Br)cc2)c(C)c1 | -0.336
O=C(c1ccccc1)C(Sc1ncn[nH]1)c1ccccc1 (centres undefined) | -0.672
Cc1onc(-c2c(Cl)cccc2Cl)c1C(=O)N1CCc2ccccc2C1 | 0.0144
O=C(NC(=S)Nc1c(Cl)ccc2nsnc12)c1ccco1 | -0.429
Cc1ccc(-c2nc3ccccn3c2NC(=O)c2ccco2)cc1 | 0.65
CCC(=O)Oc1ccc(C(=O)Nc2cccc(C(=O)c3ccccc3)c2)cc1 | 0.022
COC(=O)c1ccc(/C=N/N2CCN(Cc3ccccc3)CC2)cc1 | -0.196
CCOC(=O)c1c(NS(=O)(=O)c2ccc(Br)cc2)sc2c1CCC2 | 16.1 (active)
Cc1sc2ncnc(SCC(=O)NCC(C)C)c2c1C | -0.208
Cc1oc(-c2ccccc2Cl)nc1CSCC(=O)NC1CCCC1 | -0.0255
CCOC(=O)Nc1sc2c(c1C#N)CCC(C)C2 (centres undefined) | -0.505

SMILES | z-score
Clc1cccc2sc(N3CCOCC3)nc12 | 0.0232
CCCOC(=O)c1ccc(NC(=O)c2ccoc2C)cc1 | 2.24
Nc1nc2n(n1)C(c1ccco1)CC(c1ccc(Cl)c(Cl)c1)N2 (centres undefined) | 2.38
O=C(NC(=S)NCc1ccccc1)c1ccccc1F | 1.93
Oc1ccc2ccccc2c1/C=N/c1nccs1 | 0.277
CCOC(=O)c1cc2c(nc1NC(=S)NCc1ccccc1)CCCC2 | 2.16
CCC/C(=N/NC(=O)c1cccc(Cl)c1)c1ccccc1 | 5.45 (active)
CN(C)S(=O)(=O)c1ccc(S(=O)(=O)NC2CCOC(C)(C)C2)cc1 (centres undefined) | -1.16
CC(C)c1nc(NCc2ccccc2)c(C#N)c2c1CCCC2 | -0.133
COc1cc(NCCCCCCCN)c2ncccc2c1 | 2.78
O=C(Nc1ccc(Cl)cc1)N1CCCN(Cc2ccccc2F)C1 | -0.218
COc1ccc(CNC(=O)CCSCc2ccccc2Cl)c(OC)c1 | -0.407
COc1ccccc1NC(=O)COc1ccccc1 | 0.137
c1ccc(CNn2c(N3CCOCC3)nc3ccccc32)cc1 | 0.241
O=C(c1ccc(CS(=O)(=O)c2ccc(Br)cc2)o1)N1CCN(c2ncccn2)CC1 | 3.31 (active)
CCCCOC(=O)c1ccc(NC(=O)c2cnccn2)cc1 | 0.00424
O=C(NC1CCCC1)C(c1cccnc1)N(C(=O)c1csnn1)C1CCCC1 (centres undefined) | -0.145
COc1ccccc1-c1c(C#N)c(SCC(=O)N2CCCC2)nc(C)c1C(N)=O | 0.169
COc1ccc(C(CC(=O)O)NC(=O)c2ccccc2)cc1OC (centres undefined) | -0.105
NC(=O)C1CCN(Cc2nc3ccccc3c(=O)[nH]2)CC1 | -0.276
CCOC(=O)C1CCCN(C(=O)c2cc(=O)c3ccccc3o2)C1 (centres undefined) | 2.91
CCOC(=O)c1c(-c2ccc(C)cc2)csc1NC(=S)NC(=O)c1ccccc1 | 0.153
COc1cc(OC)c(OC)cc1CN(C)C(c1ccccc1)c1nnnn1-c1ccccc1C (centres undefined) | 0.0196

SMILES | z-score
Cc1ccc(C(=O)Nc2cccnc2)cc1S(=O)(=O)N1CCOCC1 | 0.265
CCOc1ccc(Cl)cc1CNCCNCC(C)O (centres undefined) | 2.17
COc1ccc(OC)c(NC(=O)Nc2ccc(Cl)cc2)c1 | 0.245
COC(=O)c1cc2sccc2n1CC(=O)N1CCCc2ccccc21 | 2.64
Cn1c(SCC(=O)Nc2ccc(N3CCOCC3)c(Cl)c2)nnc1-c1ccccc1 | -0.0676
O=C(O)c1ccccc1NC(=S)NC(NC(=O)c1ccccc1[N+](=O)[O-])C(Cl)(Cl)Cl (centres undefined) | -0.103
O=C(Nc1nnc(N2CCCCCC2)s1)c1cc(-c2ccc(Br)cc2)on1 | -0.0797
O=C(NCCCc1ccccc1)Nc1ccccc1 | 0.456
O=C(Nc1ccccc1)c1ccc(S(=O)(=O)N2CCCCC2)cc1 | -0.0563
O=C(NCc1cn(-c2ccccc2)nc1-c1ccccc1)c1ccc([N+](=O)[O-])cc1 | -0.0499
CC(C)NC(=S)N/N=C1\CCCCc2ccccc21 | -0.471
O=C(NNC(=O)c1cccnc1SCc1cccc([N+](=O)[O-])c1)c1ccccn1 | 3.29 (active)
Cc1nc(C)c(C(=O)Nc2ccccc2-c2ccccc2)o1 | -0.0653
CCc1ccccc1N(CC(=O)N/N=C/c1ccc(OC(=O)OC)c(OC)c1)S(C)(=O)=O | -0.214
CC(C)(C)NC(=O)C(c1ccncc1)N(C(=O)Cn1nnc(-c2cccs2)n1)C1CCCCC1 (centres undefined) | -0.081
CNc1nc(Cl)nc(NC(C)(C)C)n1 | 7.77 (active)
Cc1ccc(OCCCCn2cnc3ccccc32)c(C)c1 | -0.0373
O=C(c1cc(-c2ccc(Cl)cc2Cl)on1)N1CCN(C(=O)c2ccco2)CC1 | 0.486
O=C1CSC(=S)N1CC1CCCO1 (centres undefined) | -0.08
CC(C)OCCCNC(=O)c1cccc(NC(=O)c2ccccc2)c1 | 2.99
CS(=O)(=O)N1Cc2ccccc2CC1C(=O)OCC(=O)Nc1ccc2ccccc2c1 (centres undefined) | 0.0644
CCCOc1ccc(C2/C(=C(\O)c3c(C)[nH]c(C(=O)OC)c3C)C(=O)C(=O)N2CCN(C)C)cc1 (centres undefined) | 0.491
CCCN1C2=NCCCN2c2ccccc21 | 0.397
